Measured values from ChEMBL document CHEMBL3988442, “University of Dundee, Small-Polar-MMV Screening Library” (2021).
For some assays here: Results with a measured potency or affinity are listed apart.

What was measured:
Parameters in all cases: scale not given: direction of the effect not stated beside the values
[1] = target: Protein translocase subunit SecA (Escherichia coli (strain K12)) (UniProt P10408); assay: Assay to Identify E. coli SecA ATPase Inhibitors; assay type: functional; conditions: 30 µM
Sequence of Protein translocase subunit SecA (Escherichia coli (strain K12)) (P10408 whole entry): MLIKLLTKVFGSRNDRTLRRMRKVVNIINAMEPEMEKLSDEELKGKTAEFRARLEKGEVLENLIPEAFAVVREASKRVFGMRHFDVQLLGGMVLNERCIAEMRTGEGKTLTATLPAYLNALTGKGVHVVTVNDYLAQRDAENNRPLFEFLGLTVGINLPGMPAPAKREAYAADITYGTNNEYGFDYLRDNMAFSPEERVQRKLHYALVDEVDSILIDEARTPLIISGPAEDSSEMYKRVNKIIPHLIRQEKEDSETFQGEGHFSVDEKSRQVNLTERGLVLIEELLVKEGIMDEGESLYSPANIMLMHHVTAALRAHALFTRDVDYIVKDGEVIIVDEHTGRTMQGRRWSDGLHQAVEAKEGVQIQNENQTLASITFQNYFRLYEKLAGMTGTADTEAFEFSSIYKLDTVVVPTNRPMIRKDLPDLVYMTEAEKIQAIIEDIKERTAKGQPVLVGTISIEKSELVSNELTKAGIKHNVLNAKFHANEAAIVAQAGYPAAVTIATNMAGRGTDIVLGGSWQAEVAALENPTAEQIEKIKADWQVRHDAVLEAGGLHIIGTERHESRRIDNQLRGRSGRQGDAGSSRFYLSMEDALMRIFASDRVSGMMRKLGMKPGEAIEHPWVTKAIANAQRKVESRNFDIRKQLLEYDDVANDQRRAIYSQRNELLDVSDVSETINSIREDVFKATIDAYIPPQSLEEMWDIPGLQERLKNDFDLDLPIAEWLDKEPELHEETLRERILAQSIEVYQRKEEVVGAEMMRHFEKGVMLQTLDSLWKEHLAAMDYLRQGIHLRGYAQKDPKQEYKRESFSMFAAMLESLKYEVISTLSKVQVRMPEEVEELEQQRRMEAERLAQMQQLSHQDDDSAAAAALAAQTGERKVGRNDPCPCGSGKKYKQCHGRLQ

[2] = target: T1, Ubiquitin-activating enzyme e1, putative (Leishmania donovani (strain BPK282A1)) (UniProt E9BSI1); assay: Leishmania donovani Ubiquitin Activating Enzyme (LdE1); assay type: functional; conditions: 30 µM
T1 sequence (whole entry): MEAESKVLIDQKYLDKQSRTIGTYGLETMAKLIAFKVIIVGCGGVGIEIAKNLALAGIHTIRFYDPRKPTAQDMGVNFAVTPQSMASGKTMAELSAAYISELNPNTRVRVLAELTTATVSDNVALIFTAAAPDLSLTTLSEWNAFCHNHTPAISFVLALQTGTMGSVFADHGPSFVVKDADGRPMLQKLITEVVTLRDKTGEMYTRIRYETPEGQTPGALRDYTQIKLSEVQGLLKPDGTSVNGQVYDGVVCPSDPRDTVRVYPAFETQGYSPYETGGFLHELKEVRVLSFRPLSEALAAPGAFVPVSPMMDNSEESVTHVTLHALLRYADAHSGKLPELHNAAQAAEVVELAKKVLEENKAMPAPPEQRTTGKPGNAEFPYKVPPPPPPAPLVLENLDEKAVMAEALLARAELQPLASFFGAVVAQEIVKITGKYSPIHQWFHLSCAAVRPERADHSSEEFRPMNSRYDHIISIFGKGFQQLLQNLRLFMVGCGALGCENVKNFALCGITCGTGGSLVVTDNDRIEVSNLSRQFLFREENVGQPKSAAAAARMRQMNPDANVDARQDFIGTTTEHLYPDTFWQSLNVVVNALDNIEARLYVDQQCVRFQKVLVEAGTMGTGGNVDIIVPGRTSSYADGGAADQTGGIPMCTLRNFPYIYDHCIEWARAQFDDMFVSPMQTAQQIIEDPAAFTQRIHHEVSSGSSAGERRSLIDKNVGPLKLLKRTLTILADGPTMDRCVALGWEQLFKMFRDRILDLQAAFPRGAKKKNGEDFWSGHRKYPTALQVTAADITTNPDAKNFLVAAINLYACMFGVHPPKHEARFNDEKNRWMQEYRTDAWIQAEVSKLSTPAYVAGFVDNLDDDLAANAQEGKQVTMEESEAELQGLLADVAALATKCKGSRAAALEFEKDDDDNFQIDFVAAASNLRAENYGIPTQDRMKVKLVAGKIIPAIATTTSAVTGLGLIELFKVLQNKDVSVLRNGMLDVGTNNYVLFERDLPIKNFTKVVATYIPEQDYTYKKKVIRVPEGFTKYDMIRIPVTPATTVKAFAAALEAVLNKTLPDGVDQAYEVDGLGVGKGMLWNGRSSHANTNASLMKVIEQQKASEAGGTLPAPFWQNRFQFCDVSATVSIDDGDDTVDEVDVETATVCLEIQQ

[3] = target: AMP-activated protein kinase, AMPK (Homo sapiens) (UniProt P54646+O43741+P54619+Q9UGJ0+Q9Y478+Q13131+Q9UGI9); assay: AMP-dependent Kinase enzyme assay. An in vitro enzyme assay that detects ADP turnover that is directly proportional to AMPK activity. This uses naive AMPK that is activated during the assay with MK-8722; assay type: functional; conditions: 30 µM
[4] = target: Sialic acid-binding Ig-like lectin 9 (Homo sapiens) (UniProt Q9Y336); assay: Hs-Siglec9 ALPHAscreen SOP 20170721; conditions: 10 µM
Sequence of Sialic acid-binding Ig-like lectin 9 (Homo sapiens) (Q9Y336 whole entry): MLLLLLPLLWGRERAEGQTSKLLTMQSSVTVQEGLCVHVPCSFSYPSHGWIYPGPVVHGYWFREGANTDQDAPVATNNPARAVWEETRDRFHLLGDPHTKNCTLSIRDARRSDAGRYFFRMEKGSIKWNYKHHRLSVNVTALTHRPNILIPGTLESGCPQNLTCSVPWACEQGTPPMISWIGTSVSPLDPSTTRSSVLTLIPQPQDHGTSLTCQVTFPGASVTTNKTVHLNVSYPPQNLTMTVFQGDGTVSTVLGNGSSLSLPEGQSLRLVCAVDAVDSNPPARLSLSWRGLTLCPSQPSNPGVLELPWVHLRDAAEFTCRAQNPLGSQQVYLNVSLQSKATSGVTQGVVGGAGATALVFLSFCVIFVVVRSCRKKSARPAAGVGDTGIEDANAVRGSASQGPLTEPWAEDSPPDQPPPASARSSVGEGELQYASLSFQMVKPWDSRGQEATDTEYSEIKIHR

Trypanosoma cruzi = assay: Trypanosoma cruzi phosphomannomutase and mannose-1-phosphate guanylyltransferase assay; assay type: functional; conditions: 10 µM
[5] = target: T2, Arginase-2, mitochondrial (Homo sapiens) (UniProt P78540); assay: in vitro enzyme assay to detect the production of urea directly proportional to the activity of Arginase II; assay type: functional; conditions: 33.3 µM; also: in the data most compounds retested in dose-response had high values
T2 sequence (whole entry): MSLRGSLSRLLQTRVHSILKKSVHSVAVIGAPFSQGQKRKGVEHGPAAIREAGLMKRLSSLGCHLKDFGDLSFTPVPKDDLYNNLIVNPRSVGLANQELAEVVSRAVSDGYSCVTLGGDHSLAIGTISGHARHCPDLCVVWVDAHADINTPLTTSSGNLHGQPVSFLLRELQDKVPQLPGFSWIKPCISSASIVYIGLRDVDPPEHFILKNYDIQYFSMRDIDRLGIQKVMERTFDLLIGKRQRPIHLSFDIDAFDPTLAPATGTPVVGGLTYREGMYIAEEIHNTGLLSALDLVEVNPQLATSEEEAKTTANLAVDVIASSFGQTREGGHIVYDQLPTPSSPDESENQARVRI

[6] = target: T3, Proteasome subunit beta (Trypanosoma cruzi) (UniProt O96673); assay: Trypanosoma cruzi proteasome chymotrypsin-like activity (TcProtChymo) assay.; also: in the data most compounds retested in dose-response had high values; assay type: functional; conditions: 9.37 µM
T3 sequence (whole entry): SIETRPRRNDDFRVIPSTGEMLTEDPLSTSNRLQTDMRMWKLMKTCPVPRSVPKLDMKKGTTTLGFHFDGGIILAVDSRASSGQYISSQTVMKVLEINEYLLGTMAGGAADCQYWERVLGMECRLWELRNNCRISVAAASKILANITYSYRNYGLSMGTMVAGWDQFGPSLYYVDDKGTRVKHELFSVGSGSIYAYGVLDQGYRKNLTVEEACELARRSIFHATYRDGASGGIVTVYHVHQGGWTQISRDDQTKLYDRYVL

Homo sapiens = organism: Homo sapiens; assay: To identify inhibition of the IFN signalling (Jak-Stat) pathway via expression of an eGFP reporter gene under the control of an IFN-stimulated response element (ISRE) containing MxA promoter.; assay type: functional; conditions: 30 µM
[7] = target: T4, Tyrosyl-tRNA synthetase, putative (Trypanosoma cruzi (strain CL Brener)) (UniProt Q4DSP6); assay: Trypanosoma cruzi tyrosyl tRNA synthetase (TcYRS) _High Tyrosine SOP; assay type: functional; conditions: 30 µM; also: in the data most compounds retested in dose-response had high values
T4 sequence (whole entry): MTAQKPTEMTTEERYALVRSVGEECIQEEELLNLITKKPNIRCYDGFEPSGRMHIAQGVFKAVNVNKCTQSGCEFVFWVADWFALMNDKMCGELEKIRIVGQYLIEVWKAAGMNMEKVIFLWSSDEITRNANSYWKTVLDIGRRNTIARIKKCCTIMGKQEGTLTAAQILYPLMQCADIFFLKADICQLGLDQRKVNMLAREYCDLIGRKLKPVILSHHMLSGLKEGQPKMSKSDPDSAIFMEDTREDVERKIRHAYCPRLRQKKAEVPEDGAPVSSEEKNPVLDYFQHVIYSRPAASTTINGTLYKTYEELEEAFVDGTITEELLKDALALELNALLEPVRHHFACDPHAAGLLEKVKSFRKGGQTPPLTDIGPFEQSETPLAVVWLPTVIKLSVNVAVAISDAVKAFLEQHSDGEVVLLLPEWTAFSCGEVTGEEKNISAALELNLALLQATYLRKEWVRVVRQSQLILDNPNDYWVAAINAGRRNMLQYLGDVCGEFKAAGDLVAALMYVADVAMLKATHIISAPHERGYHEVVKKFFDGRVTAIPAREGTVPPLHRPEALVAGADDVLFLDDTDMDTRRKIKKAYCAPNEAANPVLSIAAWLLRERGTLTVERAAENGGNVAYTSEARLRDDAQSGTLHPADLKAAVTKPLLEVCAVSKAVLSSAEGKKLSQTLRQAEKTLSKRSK

[8] = target: T4, Tyrosyl-tRNA synthetase, putative (Trypanosoma cruzi (strain CL Brener)); assay: Trypanosoma cruzi tyrosyl tRNA synthetase (TcYRS) SOP; assay type: functional; conditions: 30 µM
[9] = target: Chromo domain-containing protein 1 (Saccharomyces cerevisiae (strain ATCC 204508 / S288c) (Baker's yeast)) (UniProt P32657); assay: ScCHD-1 Enzyme Inhibition Assay; assay type: functional; conditions: 30 µM; also: in the data most compounds retested in dose-response had high values
Sequence of Chromo domain-containing protein 1 (Saccharomyces cerevisiae (strain ATCC 204508 / S288c) (Baker's yeast)) (P32657 whole entry, the tested form may be a part): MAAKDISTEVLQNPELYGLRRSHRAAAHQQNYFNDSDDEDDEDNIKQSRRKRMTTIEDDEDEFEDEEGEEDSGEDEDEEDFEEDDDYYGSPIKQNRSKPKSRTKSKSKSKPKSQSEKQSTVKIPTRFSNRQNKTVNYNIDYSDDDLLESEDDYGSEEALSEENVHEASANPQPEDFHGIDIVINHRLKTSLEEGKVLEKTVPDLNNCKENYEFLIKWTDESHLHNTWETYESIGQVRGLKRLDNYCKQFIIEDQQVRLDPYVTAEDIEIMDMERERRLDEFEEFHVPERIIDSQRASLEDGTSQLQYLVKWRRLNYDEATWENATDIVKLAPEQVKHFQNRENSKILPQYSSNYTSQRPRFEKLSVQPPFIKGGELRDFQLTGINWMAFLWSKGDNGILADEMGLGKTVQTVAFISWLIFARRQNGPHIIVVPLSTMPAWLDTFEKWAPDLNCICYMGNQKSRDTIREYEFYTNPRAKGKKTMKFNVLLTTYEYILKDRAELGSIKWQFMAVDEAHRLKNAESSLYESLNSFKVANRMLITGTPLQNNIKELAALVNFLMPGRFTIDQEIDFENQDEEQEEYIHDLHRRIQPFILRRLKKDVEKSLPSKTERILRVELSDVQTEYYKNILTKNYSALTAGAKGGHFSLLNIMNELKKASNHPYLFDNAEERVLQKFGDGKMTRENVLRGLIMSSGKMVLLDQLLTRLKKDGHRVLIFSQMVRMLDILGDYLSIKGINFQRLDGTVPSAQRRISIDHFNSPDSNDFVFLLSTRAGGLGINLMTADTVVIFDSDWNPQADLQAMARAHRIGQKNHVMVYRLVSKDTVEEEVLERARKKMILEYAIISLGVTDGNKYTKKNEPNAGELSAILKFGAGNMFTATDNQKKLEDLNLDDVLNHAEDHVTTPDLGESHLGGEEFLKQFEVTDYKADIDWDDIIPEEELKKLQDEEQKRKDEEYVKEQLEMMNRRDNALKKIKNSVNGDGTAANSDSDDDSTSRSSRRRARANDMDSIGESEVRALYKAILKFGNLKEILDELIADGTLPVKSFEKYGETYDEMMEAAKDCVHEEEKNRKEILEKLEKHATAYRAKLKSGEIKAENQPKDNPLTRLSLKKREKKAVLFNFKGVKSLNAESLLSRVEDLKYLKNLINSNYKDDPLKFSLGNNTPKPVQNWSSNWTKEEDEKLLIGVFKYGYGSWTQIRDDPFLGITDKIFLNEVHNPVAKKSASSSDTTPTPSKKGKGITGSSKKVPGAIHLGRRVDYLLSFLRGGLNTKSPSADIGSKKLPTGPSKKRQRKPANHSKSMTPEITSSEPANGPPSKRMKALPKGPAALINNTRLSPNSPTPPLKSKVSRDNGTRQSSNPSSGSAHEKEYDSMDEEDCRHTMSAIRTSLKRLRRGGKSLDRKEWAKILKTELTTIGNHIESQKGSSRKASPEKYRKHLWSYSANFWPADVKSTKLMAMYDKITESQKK

Compound | Percent Effect [1] [%] | Percent Effect [2] [%] | Percent Effect [3] [%] | Percent Effect [4] [%] | Percent Effect (Trypanosoma cruzi) [%] | Percent Effect [5] [%] | Percent Effect [6] [%] | Percent Effect (Homo sapiens) [%] | Percent Effect [7] [%] | Percent Effect [8] [%] | Percent Effect [9] [%]
CC(c1nc(C(C)(C)C)no1)N1CCN(CC(=O)N2CCOCC2)CC1 (configuration not stated) | -3.63 | 0 | 1.02 | 12.9 | -1.66 | -1.18 | 10.1 | 0.488 | 2.13 | 2.6 | 1.93
CCCC(C)CN1CCC(n2cc(C3CCCC3)nn2)CC1 (configuration not stated) | -5.89 | 13.3 | -5.31 | 18.9 | 9.45 | 10.4 | 9.07 | 7.54 | 6.01 | 11.1 | -4.05
O=C(Cc1ccc(O)c(Cl)c1)N1CCCCC1CCn1cccn1 (configuration not stated) | -3.9 | 13.5 | 1.21 | 26.9 | 3.09 | 0.476 | 10.9 | 0.632 | 3.7 | 19.5 | -5.17
COc1ccc(Oc2cncc(C3CCCN3C(C)=O)n2)cc1 (configuration not stated) | -0.946 | 12.2 | 4.91 | -7.65 | -3.56 | 0.696 | 9.36 | 15.2 | 0 | 3.9 | -11.7
Cc1ncccc1Oc1nccnc1C1CCN(C(C)C)CC1 | -6.52 | 6.76 | 1.33 | 5.77 | 0.593 | -2.09 | 2.65 | -0.668 | -31.2 | 9.09 | -19.2
Cn1ncc2c1C(COCC1CC1)CN(Cc1ccc(F)cc1)C2 (configuration not stated) | -0.87 | 18.9 | 3.73 | -11.9 | -1.07 | 0.955 | 8.12 | 23.2 | 2.16 | 15.4 | -6.67
COc1ccccc1C(=O)N(C)Cc1ncc(C)c(OC)c1C | -0.917 | -2.6 | 2.31 | 10.5 | -1.86 | 0.21 | 3.8 | 5.2 | -0.952 | -2.35 | -15.8
COc1ccc(NC(=O)CCC2CCCN(Cc3ncon3)C2)cc1Cl (configuration not stated) | -3.35 | 10.7 | -3.08 | 17.1 | 2.82 | 7.81 | 24.8 | -6.37 | 8.2 | 18.5 | 92.7
CCS(=O)(=O)N1CCC(c2nnc(CN3CCOCC3)n2C)CC1 | -3.22 | 18.7 | -2.94 | 20 | 3.8 | 5.73 | 14.5 | 3.52 | 9.29 | 21 | -5.76
CCOc1ccc(CN(C)C(=O)NC(C)c2nncn2C)cc1 (configuration not stated) | 1.14 | 15.3 | -8.94 | 7 | 0.0972 | 4.42 | 18.4 | 11.4 | 7.37 | 5.13 | -0.989
FC(F)(F)C1CCCn2c(CNCc3ccsc3)nnc21 (configuration not stated) | -2.76 | 2.67 | -9.01 | 4.99 | 2.63 | 1.56 | 20.2 | -14.2 | 9.29 | 18.5 | -3.87
Cc1cn2c(n1)CCC(NC(=O)CCn1ccnn1)C2 (configuration not stated) | -3.55 | 5.26 | -3.01 | -3.07 | -3.08 | 3.24 | 5.33 | -2.68 | 2.46 | 6.17 | 3
CSCC(C)(O)CNC(=O)c1cc(Br)ccc1Cl (configuration not stated) | -6.56 | 2.74 | -10.3 | 29.6 | 9.01 | -4.54 | 18.1 | 10.3 | 3.23 | 17.5 | 34.8
COC(=O)N1CCc2ccc(NC(=O)c3cn(C)nn3)cc2C1 | -6.1 | 10.4 | 2.87 | 5.76 | 2.07 | -49.7 | 9.92 | 12.5 | 5.29 | 8.97 | 90.7
O=C(COc1cccc2c1CCC2=O)NCc1ccccc1F | -2.77 | 13.2 | 2.6 | -2.18 | 4.58 | 11.8 | 9.49 | 11 | 3.19 | 10.4 | -2.42
Cc1nc(CNCc2c(C)nn(C)c2N2CCOCC2)cs1 | -2.88 | 7.89 | -0.222 | 9.92 | 3.95 | 2.68 | 5.68 | -6.91 | 4.41 | -4.88 | -3.53
CN(C)C(=O)N1CCC2(CCCN(Cc3cnn(C)c3)C2)C1 (configuration not stated) | -3.04 | 0 | 12 | 1.42 | -2.83 | 0.955 | 19 | -3.73 | 1.08 | 5.13 | -0.435
CC(NC(=O)C1=NN(C)C(=O)CC1)c1ccc(F)cc1F (configuration not stated) | -1.15 | 16.4 | 16.9 | 10.9 | 4.11 | -4.09 | 20.4 | 14.5 | 5.38 | 15 | -6.12
CCOCC1CN(C(=O)C2=CCCC2)Cc2cnn(CC)c21 (configuration not stated) | -2.5 | 16.2 | -0.303 | 0.664 | 3.62 | 3.5 | 19.9 | 9.89 | 3.24 | 12.8 | -2.18
Cc1cccc(CNCc2c(C(C)C)nn(C)c2N2CCOCC2)n1 | -1.17 | 5.48 | -18.3 | -6.47 | -1.57 | -8.64 | 5.68 | -8.24 | 2.15 | 5 | -2.13
CN1CCc2c(C#N)c(NCCCN3CCOCC3)n3cnnc3c2C1 | -3.76 | 10.5 | 2.8 | 1.44 | -1.46 | -1.18 | 13.7 | -9.43 | 4.25 | 10.4 | -1.19
O=C(CCc1ccsc1)N1CCC(Cc2ccc(CO)cc2)C1 (configuration not stated) | 2.19 | 4.17 | -0.478 | -3.78 | -6.9 | 3.53 | 12.5 | -1.24 | 3.16 | 7.69 | -1.32
